Assay outcomes (PubChem)
The list is not random: actives were taken first. Their share in the collection is about 2.9%.
BioA inh: BioA (M. tuberculosis) enzyme inhibition | purified M. tuberculosis BioA enzyme, plate reader | inhibition, % at 9.99 µM | actives 0.096% (n = 360,000) | AID 602481; in the data active means inhibition above about 40%
FadD28 FP inh: blocks FadD28 binding to the bisubstrate probe; inhibition, % at 12.5 µM; fluorescence polarization; actives 0.22% (n = 360,000); in the data active means inhibition above about 8.5%, passing the limit was not always enough
Mtb hypoxia inh: Mtb hypoxia fluorescent reporter inhibition; M. tuberculosis hypoxia-regulated fluorescent reporter, fluorescence; fluorescence inhibition, % (test concentration not listed); actives 0.1% (n = 300,000); in the data active means fluorescence inhibition mostly above about 23%, no sharp cut-off; inactive means mostly below about 17%
Mtb FBA inh: inhibits M. tuberculosis FBA enzyme | purified M. tuberculosis FBA, fluorescence read-out | inhibition, % at 1 µM | actives 2.3% (n = 360,000) | AID 588726; in the data active means inhibition above about 27%;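 further: 0% = vehicle and 100% = reference inhibitor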
Target sequence (P9WQA3 whole entry, looked up): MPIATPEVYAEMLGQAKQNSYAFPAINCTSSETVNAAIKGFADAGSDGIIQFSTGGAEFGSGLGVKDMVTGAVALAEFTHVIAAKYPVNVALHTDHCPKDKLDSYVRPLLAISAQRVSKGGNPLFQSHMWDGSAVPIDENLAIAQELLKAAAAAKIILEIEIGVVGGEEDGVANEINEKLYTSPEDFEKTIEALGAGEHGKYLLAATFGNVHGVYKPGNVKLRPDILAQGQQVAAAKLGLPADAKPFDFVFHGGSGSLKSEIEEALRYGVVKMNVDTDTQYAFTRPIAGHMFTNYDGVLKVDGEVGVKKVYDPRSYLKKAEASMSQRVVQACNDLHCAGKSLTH
GDH-TPI inh: inhibits GDH-TPI coupling enzymes, artifact for Mtb FBA screen. GDH-TPI coupled enzyme counterscreen, NADH absorbance. inhibition, % at 4.8 µM. actives 1.2% (n = 360,000); in the data active means inhibition above about 30%;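 further: 0% = DMSO wells and 100% = wells lacking the enzyme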
* marks the source's active call; other numbers are inactive results; / = no result shown; + = active, no number.

SMILES	BioA inh	FadD28 FP inh	Mtb hypoxia inh	Mtb FBA inh	GDH-TPI inh
Cc1cccc(C(=O)NNC(=O)c2ccc(NS(=O)(=O)c3cccs3)cc2)c1C	-0.5	12.6*	3.9	-3.5	-0.4
N#C/C(=C/Nc1ccccc1C(=O)O)C(N)=O	/	0.1	14.5	-4.6	68.3*
CCOc1ccccc1-n1cnc2cc(C(=O)NCc3ccco3)ccc21	7.9	-3.5	/	6.9	-9.7
N#C/C(=C/c1ccc(-c2ccc(S(N)(=O)=O)cc2)o1)C(=O)Nc1ccccc1	0.2	-4.9	2.0	-0.9	10.3
COc1cc2c(cc1OC)C1=NC(=O)CN1C(SCc1ccccc1C)=N2	-1.4	-4.6	13.2	27.3*	9.3
COC(=O)/C(=N/Nc1ccc(C)cc1)N1CCCc2ccccc21	/	0.4	/	-1.0	23.0
O=C(O)c1ccc(NN=C/C=C/c2ccccc2)cc1	/	/	3.1	/	/
N#Cc1nc(-c2ccccc2F)oc1N1CCCCC1	-4.8	-1.0	0.3	+	20.0
O=C(Nc1ccc2nc(-c3ccccc3)[nH]c2c1)c1ccco1	25.9	-7.6	-1.0	9.9	13.0
C=CCCCCc1nc2ccccc2c(=O)n1N	/	-3.6	0.9	3.5	-6.9
OCCCCNc1cccc2ccccc12	0.7	-0.4	5.0	161.2*	9.2
C[C@@H]1CN([C@H](C)CO)C(=O)Cc2cc(N(C)C)ccc2O[C@@H]1CN(C)Cc1ccc(-c2ccccc2)cc1	-0.3	/	/	/	/
CCCCc1cc(=O)oc2cc(C)cc(OCC(=O)N3CCC(C(=O)O)CC3)c12	0.2	-0.6	/	123.8*	17.6
Cc1cccc(C(=O)Nc2sc(-c3ccccc3)cc2C(=O)O)c1	5.0	24.2*	-19.7	20.5	16.9
Cc1cc(C)c(NC(=O)Cn2nnc(C(=O)NCc3ccco3)c2N)c(C)c1	/	-1.9	3.3	6.7	33.1*
Cc1cc(=O)oc2cc(NC(=O)CC3(CC(=O)O)CCCC3)ccc12	1.5	-2.2	-1.7	+	19.5
Cc1cc(C)nc(NN=Cc2ccccc2)n1	/	/	2.0	/	/
O=C(O)CCCCCN1C(=O)/C(=C\c2ccncc2)SC1=S	/	1.7	-1.2	3.3	16.1
Cc1noc(C)c1S(=O)(=O)N1CCCC(C(=O)NC2CCCCC2)C1 (stereo not drawn)	-0.9	-1.4	-3.1	1.1	0.7
CN1CCc2c(sc3nc(SCC(=O)N4CCOCC4)n(-c4ccc(Cl)cc4)c(=O)c23)C1	33.6	-7.3	-1.4	24.6	50.9*
COc1ccc(/C=C/C(=O)Nc2nc(C)c(C(=O)N(C)C)s2)cc1OC	-0.3	-1.7	-0.5	2.2	34.1*
COc1ccccc1-c1nc(C#N)c(N2CCC(Cc3ccccc3)CC2)o1	-0.7	-2.1	-5.5	44.3*	19.1
CCN(CC)c1ccc(Nc2cc3n(c(=O)n2)CCc2cc(OC)c(OC)cc2-3)cc1	/	-3.2	-0.1	1.0	37.5*
Cc1noc(C)c1S(=O)(=O)N(C)C[C@@H]1OCCCC[C@H](C)Oc2ccc(NC(=O)Cc3ccccc3)cc2C(=O)N([C@@H](C)CO)C[C@H]1C	-1.3	/	/	/	/
Brc1ccc(C=NNc2nc3ccccc3o2)cc1	/	/	0.6	/	/
SMILES	BioA inh	FadD28 FP inh	Mtb hypoxia inh	Mtb FBA inh	GDH-TPI inh
Nc1nnc(CC(=O)N/N=C/c2ccc(-c3ccccc3)o2)s1	/	-5.1	/	2.2	46.7*
Nc1ccc(-c2nc3ccccc3o2)cc1	0.0	-34.6	-10.4	150.1*	13.8
CCOc1ccc2nc(NCCNC(=O)c3cc(OC)c(OC)c(OC)c3)c(C#N)cc2c1	/	-3.9	9.8	0.9	-8.1
C[C@@H]1CN([C@@H](C)CO)C(=O)Cc2cc(NC(=O)NC3CCCCC3)ccc2O[C@H]1CN(C)C(=O)NC1CCCCC1	2.2	/	/	/	/
CCCN1[C@@H]2c3ccc(-c4ccc(F)cc4)c(=O)n3C[C@@H]2[C@@H](CO)[C@@H]1C(=O)N[C@H](C)c1ccccc1	5.5	/	/	/	/
C[C@@H]1CN([C@@H](C)CO)S(=O)(=O)c2ccc(-c3ccc(C(=O)N(C)C)cc3)cc2O[C@@H]1CN(C)C(=O)Nc1ccccc1F	2.1	/	/	/	/
Cc1onc(-c2ccccc2)c1C(=O)N/N=C/c1ccc(O)c([N+](=O)[O-])c1	-0.8	0.1	/	-7.2	34.9*
C[C@@H]1CN([C@H](C)CO)C(=O)c2cc(NS(=O)(=O)c3cn(C)cn3)ccc2O[C@@H](C)CCCCO[C@@H]1CN(C)Cc1ccc(C(F)(F)F)cc1	1.9	/	/	/	/
COc1ccc(/C=C(/NC(=O)c2ccccc2)c2nc3ccc(Cl)cc3[nH]2)cc1OC	/	-2.2	-2.8	2.7	35.8*
C/C(=N\NC(=O)CC#N)c1cc2ccc(O)cc2oc1=O	-0.2	-2.2	/	+	17.1
